# Laboratory results as given in PubChem BioAssay (NCATS).
# A number with no mark means an inactive call. Records with an inconclusive call do not appear. Where a call stands in place of a potency, no number is given. Activity calls are given as the source filed them. Unless noted, calls follow the shape of the dose curve; as a rule, active = well fitted curve in the direction sought with a large enough effect; inconclusive = small, poorly fitted or top-dose-only effect, or another doubt; inactive = no such curve, though single readings can be large; an effect the other way counts as inactive or inconclusive.
# Tests used:
# [1] = AP1 Signaling Pathway (AID 357; active = well fitted curve in either direction with a large enough effect, not every such curve was filed as active;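 also: ME-180 reporter cells stimulated with EGF at its EC50 level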); conditions: ME-180 AP-1-bla reporter, EGF-induced, beta-lactamase ratio, 5 h; at 7.69 µM (top of the series) unless noted
# Method in brief: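 Modulation of EGF-driven AP-1 transcription was assessed with a beta-lactamase reporter in ME-180 cells. Compound and EC50 EGF were co-incubated 5 hours at 37 °C before 2.5-hour CCF4 loading at room temperature and dual-emission reading.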
# [2] = target: Cytochrome P450 1A2 (Homo sapiens) (UniProt P05177); test: p450-cyp1a2 (AID 410; calls by dose curve; also: potency is read from the fitted curve at half-maximal effect); conditions: recombinant CYP1A2, luciferin-ME demethylation, luminescence; series mostly up to 11.4 µM
# Cytochrome P450 1A2 (Homo sapiens), sequence (P05177 whole entry, looked up): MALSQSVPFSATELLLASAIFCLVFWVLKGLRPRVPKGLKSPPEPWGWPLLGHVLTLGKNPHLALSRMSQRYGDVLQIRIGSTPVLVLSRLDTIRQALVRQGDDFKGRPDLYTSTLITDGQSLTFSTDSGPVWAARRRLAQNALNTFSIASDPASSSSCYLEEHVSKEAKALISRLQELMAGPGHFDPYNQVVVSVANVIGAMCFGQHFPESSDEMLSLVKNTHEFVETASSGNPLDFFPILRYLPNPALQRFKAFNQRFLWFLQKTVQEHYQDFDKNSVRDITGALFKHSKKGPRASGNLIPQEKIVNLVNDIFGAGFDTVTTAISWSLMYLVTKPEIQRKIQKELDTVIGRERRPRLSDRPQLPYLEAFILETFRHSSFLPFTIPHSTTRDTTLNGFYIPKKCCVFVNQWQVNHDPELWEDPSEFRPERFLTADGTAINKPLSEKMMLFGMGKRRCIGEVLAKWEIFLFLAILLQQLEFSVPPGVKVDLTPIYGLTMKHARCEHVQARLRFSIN
# Method in brief: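 O-Demethylation of luciferin 6' methyl ether by human CYP1A2 is monitored as luciferase luminescence. Substrate sits at Km (100uM); enzyme is 20nM. Values are scaled to 57 uM furafylline as maximal inhibition.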
# [3] = NFAT Signaling Pathway (AID 444; active = well fitted curve in either direction with a large enough effect, not every such curve was filed as active;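 also: carbachol stimulus at about its EC50 of 1 µM final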); conditions: Jurkat NFAT-bla M1, carbachol, beta-lactamase ratio, 5 h; at 7.69 µM (top of the series) unless noted
# Method in brief: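 Jurkat cells with NFAT-driven β-lactamase reporter and co-expressed M1 receptor, stimulated with carbachol (final 1 uM, ~EC50), compound titration, 5 h at 37 °C. CCF4 loaded 1 h at RT; 460/530 nm ratio gave %activity and AC50.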
# [4] = Stat Signaling Pathway (AID 446; active = well fitted curve in either direction with a large enough effect, not every such curve was filed as active;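 also: ME-180 cervical cancer cells given 40 pM IL-6 alongside compound; SIE-controlled beta-lactamase reporter measured as 460/530 nm FRET emission ratio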); conditions: ME-180 SIE beta-lactamase reporter, IL-6 stimulated, 5 h; at 7.69 µM (top of the series) unless noted
# Method in brief: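 Overnight-plated ME-180 cells bearing a STAT Inducible Element beta-lactamase reporter; 5 h co-exposure to compound and 40 pM IL-6; values normalized to 300 pM IL-6 and 125 nM JAK inhibitor controls.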
# [5] = target: Glucocorticoid receptor (Homo sapiens) (UniProt P04150); test: GR-EFC Redistribution (AID 451; calls by dose curve; also: potency is read from the fitted curve at half-maximal effect); conditions: CHO-K1 GR-EFC translocation, beta-gal luminescence, 2 h
# Glucocorticoid receptor (Homo sapiens), sequence (P04150 whole entry, looked up, the tested form may be a part): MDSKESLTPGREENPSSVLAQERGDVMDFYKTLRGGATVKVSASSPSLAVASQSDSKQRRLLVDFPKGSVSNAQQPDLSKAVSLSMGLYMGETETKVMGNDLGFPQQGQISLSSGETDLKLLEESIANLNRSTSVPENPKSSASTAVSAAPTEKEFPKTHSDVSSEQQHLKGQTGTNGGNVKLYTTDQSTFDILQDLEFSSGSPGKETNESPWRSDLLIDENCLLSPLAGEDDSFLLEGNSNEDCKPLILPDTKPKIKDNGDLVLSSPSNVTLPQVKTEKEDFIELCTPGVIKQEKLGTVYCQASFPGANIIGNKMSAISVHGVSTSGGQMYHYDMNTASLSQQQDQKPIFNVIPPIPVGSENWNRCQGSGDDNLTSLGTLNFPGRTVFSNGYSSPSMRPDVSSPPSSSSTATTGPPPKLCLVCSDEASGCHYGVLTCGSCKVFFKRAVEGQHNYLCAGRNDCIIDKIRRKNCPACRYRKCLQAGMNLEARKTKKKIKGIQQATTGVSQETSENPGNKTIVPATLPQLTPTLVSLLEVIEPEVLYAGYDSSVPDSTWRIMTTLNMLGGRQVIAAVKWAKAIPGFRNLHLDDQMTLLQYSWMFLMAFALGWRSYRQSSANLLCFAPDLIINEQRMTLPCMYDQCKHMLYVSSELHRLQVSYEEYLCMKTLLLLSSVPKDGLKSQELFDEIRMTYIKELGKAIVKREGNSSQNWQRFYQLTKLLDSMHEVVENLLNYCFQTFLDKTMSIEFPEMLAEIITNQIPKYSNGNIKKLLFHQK
# Method in brief: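 CHO-K1 cells expressing nuclear EA and GR-ED fragments of b-gal; compounds titrated up to 46 uM final, 2 h at 37 C. GR nuclear translocation read as complemented b-gal luminescence after 1 h RT detection.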
# [6] = target: 3',5'-cyclic-AMP phosphodiesterase 4B (Homo sapiens) (UniProt Q07343); test: qHTS Assay for Inhibitors of PDE-IV (AID 607; active = well fitted activation curve with a large enough effect in the main read-out, with a control signal flat, not every such curve was filed as active); conditions: HEK293 ACTOne CNG channel cells, membrane potential fluorescence; series mostly up to 22.9 µM
# 3',5'-cyclic-AMP phosphodiesterase 4B (Homo sapiens), sequence (Q07343 whole entry, looked up): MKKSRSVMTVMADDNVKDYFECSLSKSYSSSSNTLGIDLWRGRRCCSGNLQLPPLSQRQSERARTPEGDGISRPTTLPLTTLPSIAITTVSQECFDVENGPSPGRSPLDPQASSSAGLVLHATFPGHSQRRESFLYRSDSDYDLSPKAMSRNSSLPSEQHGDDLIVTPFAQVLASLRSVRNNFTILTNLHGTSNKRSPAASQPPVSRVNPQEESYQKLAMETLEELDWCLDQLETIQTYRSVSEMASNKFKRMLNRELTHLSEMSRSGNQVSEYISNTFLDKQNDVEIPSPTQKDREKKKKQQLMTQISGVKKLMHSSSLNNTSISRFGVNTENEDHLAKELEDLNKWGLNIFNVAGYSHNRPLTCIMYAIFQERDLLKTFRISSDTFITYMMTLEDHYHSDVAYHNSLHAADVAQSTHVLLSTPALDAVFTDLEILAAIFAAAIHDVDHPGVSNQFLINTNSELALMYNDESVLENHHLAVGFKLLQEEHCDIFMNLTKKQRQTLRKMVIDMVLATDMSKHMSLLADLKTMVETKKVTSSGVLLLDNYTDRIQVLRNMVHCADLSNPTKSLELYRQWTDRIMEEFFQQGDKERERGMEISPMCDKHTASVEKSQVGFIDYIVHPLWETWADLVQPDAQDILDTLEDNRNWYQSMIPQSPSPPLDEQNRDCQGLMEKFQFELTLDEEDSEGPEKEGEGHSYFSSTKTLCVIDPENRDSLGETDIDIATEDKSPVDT
# Method in brief: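 Live HEK293 cells with a modified cyclic nucleotide-gated (CNG) channel report intracellular cAMP via membrane-potential dye fluorescence (ex 535/em 590 nm). Endogenous PDE-IV was targeted. Compounds were tested at up to 22.9 uM final; RO 20-1724 100 uM served as control.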
# [7] = qHTS Assay for Identification of Small Molecule Agonists for Thrombopoietin (TPO) Signaling Pathway (AID 917); conditions: TPO signaling pathway reporter cells, agonist qHTS, stimulated with TPO at its EC50; series mostly up to 38.5 µM
# Method in brief: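 Ba/F3 (mouse) + hTPO receptor + GpIIb-promoter luciferase; IL-3 withdrawn overnight; compound + 26 pM TPO (EC50), 24 hrs, 37 C, 5% CO2; Steadylite luminescence, 10 min RT.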
# [8] = target: Pyruvate kinase (Leishmania mexicana) (UniProt Q27686); test: qHTS Validation Assay for Inhibitors of Leishmania Mexicana Pyruvate Kinase (AID 945); conditions: purified L. mexicana pyruvate kinase, enzyme activity, E451W mutant enzyme; series mostly up to 57.5 µM
# Pyruvate kinase (Leishmania mexicana), sequence (Q27686 2-499 E452W): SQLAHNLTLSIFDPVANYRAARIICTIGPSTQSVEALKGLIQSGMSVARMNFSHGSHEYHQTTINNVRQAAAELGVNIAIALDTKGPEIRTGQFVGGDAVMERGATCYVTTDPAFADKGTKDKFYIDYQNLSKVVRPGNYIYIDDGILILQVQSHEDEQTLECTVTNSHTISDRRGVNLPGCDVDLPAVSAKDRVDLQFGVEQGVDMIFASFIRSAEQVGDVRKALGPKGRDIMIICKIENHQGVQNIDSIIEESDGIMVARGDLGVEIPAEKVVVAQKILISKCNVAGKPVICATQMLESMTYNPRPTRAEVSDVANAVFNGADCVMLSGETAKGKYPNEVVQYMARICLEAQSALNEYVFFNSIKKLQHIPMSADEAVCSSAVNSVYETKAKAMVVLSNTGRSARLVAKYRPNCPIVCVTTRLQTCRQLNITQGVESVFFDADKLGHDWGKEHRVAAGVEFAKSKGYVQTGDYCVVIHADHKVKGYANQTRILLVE
# Method in brief: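 Substrate mix (0.5 mM PEP, 0.1 mM ADP, 7 mM MgCl2, 50 mM KCl, pH 7.2 imidazole) received compound by pin tool, then 0.2 nM LmPYK E451W. After 1 h at room temperature, PKLight was added and luminescence measured.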
# [9] = target: Pyruvate kinase PKM (Homo sapiens) (UniProt P14618); test: qHTS Assay for Activators of Human Muscle Pyruvate Kinase (AID 954; active = well fitted curve in the direction sought with a large enough effect, not every such curve was filed as active); conditions: purified human muscle pyruvate kinase, luciferase-coupled luminescence, 1 h; series mostly up to 57.5 µM
# Pyruvate kinase PKM (Homo sapiens), sequence (P14618 whole entry, looked up): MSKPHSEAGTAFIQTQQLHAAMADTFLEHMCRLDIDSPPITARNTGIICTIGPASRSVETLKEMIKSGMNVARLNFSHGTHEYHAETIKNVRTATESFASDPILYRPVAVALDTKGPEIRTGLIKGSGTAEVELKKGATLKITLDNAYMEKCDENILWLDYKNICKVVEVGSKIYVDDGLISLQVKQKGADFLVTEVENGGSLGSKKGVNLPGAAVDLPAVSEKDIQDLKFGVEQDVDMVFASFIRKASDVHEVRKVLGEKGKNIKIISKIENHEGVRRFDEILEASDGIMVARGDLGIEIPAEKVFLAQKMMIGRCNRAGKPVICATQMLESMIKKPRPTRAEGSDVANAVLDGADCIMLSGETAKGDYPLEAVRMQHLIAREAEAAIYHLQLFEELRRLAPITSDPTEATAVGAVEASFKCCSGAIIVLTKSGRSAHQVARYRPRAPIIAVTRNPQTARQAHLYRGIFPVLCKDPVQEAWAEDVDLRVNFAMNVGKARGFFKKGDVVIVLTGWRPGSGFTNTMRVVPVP
# Method in brief: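 Screening used highly purified human pyruvate kinase M2 under submaximal activity, with PEP at its Km and ADP below Km. After an hour at room temperature, ATP was read by luciferase luminescence.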
# [10] = target: Alpha-galactosidase A (Homo sapiens) (UniProt P06280); test: Counterscreen for Glucocerebrosidase Inhibitors: qHTS Assay for Human alpha-Galactosidase at pH 4.5 (AID 992); conditions: purified enzyme, fluorogenic substrate; series mostly up to 76.9 µM
# Alpha-galactosidase A (Homo sapiens), sequence (P06280 whole entry, looked up): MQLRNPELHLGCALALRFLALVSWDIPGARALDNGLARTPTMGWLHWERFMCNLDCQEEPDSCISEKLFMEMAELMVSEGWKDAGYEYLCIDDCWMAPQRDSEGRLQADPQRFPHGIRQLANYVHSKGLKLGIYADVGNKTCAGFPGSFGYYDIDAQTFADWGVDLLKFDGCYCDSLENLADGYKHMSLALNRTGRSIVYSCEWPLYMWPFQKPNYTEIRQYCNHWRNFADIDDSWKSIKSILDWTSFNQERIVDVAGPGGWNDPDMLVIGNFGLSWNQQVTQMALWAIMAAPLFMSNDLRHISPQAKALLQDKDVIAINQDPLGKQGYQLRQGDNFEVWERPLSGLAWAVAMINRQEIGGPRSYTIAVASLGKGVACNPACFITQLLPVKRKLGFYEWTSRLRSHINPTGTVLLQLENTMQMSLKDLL
# Method in brief: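 Each compound is preincubated briefly with 2 nM enzyme before substrate addition (80 uM); plates then sit 20 min at ambient temperature, are quenched with 1M NaOH/1M glycine, and read fluorometrically.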
# [11] = target: alpha-glucosidase (Oryza sativa, rice) (UniProt Q653V4); test: Counterscreen for Glucocerebrosidase Inhibitors: qHTS Assay for Rice alpha-Glucosidase at pH 5.0 (AID 997); conditions: rice alpha-glucosidase enzyme activity; series mostly up to 76.9 µM
# Method in brief: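 Endpoint fluorogenic assay at pH 5.0: compounds (0.7 nM to 77 uM) titrated against 4 nM rice enzyme and 400 uM 4-MU-alpha-glucoside for 20 min at room temperature; NaOH/glycine stop, read ex 365/em 440 nm, Hill-fitted AC50.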
# [12] = target: Mitogen-activated protein kinase 10 (Mus musculus) (UniProt Q61831); test: JNK3 AlphaScreen Assay (AID 530; active = well fitted curve in either direction with a large enough effect, not every such curve was filed as active;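 also: kinase came from lysate of stimulated human HepG2 cells; signal reports phosphorylation of biotinylated GST-cJun 1-79 at Ser73 with 10 µM ATP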); conditions: JNK3 lysate, c-Jun phosphorylation; series mostly up to 11.4 µM
# Method in brief: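 Activity was read by AlphaScreen after JNK3-containing HepG2 lysate (cytokine pre-activated) phosphorylated biotinylated GST-cJun with 10 uM ATP at room temperature. Phospho-Ser73 cJun antibody with Protein-A acceptor beads provided detection.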
# [13] = target: Glucocorticoid receptor (Homo sapiens) (UniProt P04150); test: GR-GFP Redistribution (AID 450;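 active = compounds whose dose series gives a full or clear partial fitted curve of increased nuclear translocation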; also: potency is read from the fitted curve at half-maximal effect); conditions: U2OS GR-GFP nuclear translocation, laser cytometry, 2 h
# [14] = target: Guanine nucleotide-binding protein G(i) subunit alpha-1 (Homo sapiens) (UniProt P63096); test: qHTS Assay for Inhibitors of RGS12 GoLoco Motif Activity (Green Fluorophore) (AID 879); conditions: Galphai1/FITC-RGS12 GoLoco peptide, fluorescence polarization; series mostly up to 57.1 µM;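 also: negative values mean loss of peptide binding seen as reduced polarization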
# Guanine nucleotide-binding protein G(i) subunit alpha-1 (Homo sapiens), sequence (P63096 whole entry, looked up): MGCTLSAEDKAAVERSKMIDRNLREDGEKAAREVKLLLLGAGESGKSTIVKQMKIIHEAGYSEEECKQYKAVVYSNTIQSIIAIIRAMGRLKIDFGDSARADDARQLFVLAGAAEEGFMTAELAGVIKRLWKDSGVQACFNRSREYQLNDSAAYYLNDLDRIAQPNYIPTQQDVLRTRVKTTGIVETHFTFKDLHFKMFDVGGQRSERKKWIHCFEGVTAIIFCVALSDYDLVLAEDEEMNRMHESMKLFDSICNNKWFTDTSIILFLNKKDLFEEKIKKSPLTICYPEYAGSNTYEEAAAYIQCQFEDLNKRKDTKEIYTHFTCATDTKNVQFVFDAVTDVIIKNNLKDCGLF
# Method in brief: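 A drop in FITC polarization marked displacement of the FITC-tagged RGS12 GoLoco peptide (10 nM) from Gαi1 (50 nM). Compounds were incubated 10 min at room temperature in Tris pH 7.5 buffer containing 150 mM NaCl, 0.1 mM GDP and 0.05% NP40; unlabeled peptide titration served as control.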
# [15] = qHTS Assay for Identification of Small Molecule Antagonists for NFkB Signaling Pathway (AID 895; active = well fitted inhibition curve with a large enough effect in the signal ratio, with a control signal flat, not every such curve was filed as active; the % refers to the signal ratio); conditions: NFkB beta-lactamase reporter cells, FRET ratio 460/530, stimulated with 10 pM TNF alpha; series mostly up to 38.3 µM
# Method in brief: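 ME-180 NFkB-bla cells (beta-lactamase under NFkB response element), plated overnight, treated with compound then 10 pM TNF alpha (about EC50) for 5 hrs at 37 C. LiveBLAzer FRET read at 460/530 nm emission, 405 nm excitation.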
# [16] = target: Muscarinic acetylcholine receptor M1 (Rattus norvegicus) (UniProt P08482); test: qHTS Assay for Antagonists of Acetylcholine Muscarinic M1 Receptor: Kinetic Measurement of Intracellular Calcium Response (AID 943); conditions: M1-expressing cells, kinetic intracellular calcium fluorescence; series mostly up to 35.3 µM;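 also: Fluo-4 calcium signal as peak divided by basal fluorescence over 4 min; nearly all actives have a fitted effect of over 75% in size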
# Muscarinic acetylcholine receptor M1 (Rattus norvegicus), sequence (P08482 whole entry, looked up): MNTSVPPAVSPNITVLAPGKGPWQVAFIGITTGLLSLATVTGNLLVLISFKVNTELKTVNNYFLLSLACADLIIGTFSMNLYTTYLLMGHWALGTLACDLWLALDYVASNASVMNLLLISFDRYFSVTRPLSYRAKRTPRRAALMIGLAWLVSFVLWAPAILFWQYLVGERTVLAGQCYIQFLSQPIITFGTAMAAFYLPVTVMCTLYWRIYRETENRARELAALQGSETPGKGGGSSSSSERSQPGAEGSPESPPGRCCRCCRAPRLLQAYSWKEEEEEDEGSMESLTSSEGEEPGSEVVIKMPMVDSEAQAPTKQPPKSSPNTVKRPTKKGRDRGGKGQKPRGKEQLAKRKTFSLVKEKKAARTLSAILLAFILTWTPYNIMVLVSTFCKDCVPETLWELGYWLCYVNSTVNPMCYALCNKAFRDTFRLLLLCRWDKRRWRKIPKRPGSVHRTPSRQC
# Method in brief: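 Antagonism is measured as inhibition of the carbachol-evoked calcium rise in CHO cells transfected with rat M1. Cells are dye-loaded, exposed to compound for 10 min, then stimulated with 100 nM carbachol (EC80).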
# [17] = target: Muscarinic acetylcholine receptor M1 (Rattus norvegicus) (UniProt P08482); test: qHTS Assay for Antagonists of Acetylcholine Muscarinic M1 Receptor: Measurement of IP-One Response (AID 944); conditions: CHO-M1 cells, IP-One HTRF, antagonist mode; series mostly up to 46.1 µM; also: nearly all actives have a fitted effect of over 75% in size
# Method in brief: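 Antagonist mode with rat M1 receptor transfected into CHO cells. Compound is added first for 10 min, carbachol at its EC80 follows for 30 min, and lysis reagents then allow TR-FRET detection of accumulated IP1.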
# [18] = target: Cytochrome P450 2D6 (Homo sapiens) (UniProt P10635); test: qHTS Assay for Inhibitors and Substrates of Cytochrome P450 2D6 (AID 891); conditions: recombinant CYP2D6, luciferin-ME EGE luminescence; series mostly up to 11.4 µM;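 also: luciferin methyl ether substrate demethylated by CYP2D6 with NADPH regeneration; nearly all actives have a fitted effect of over 60% in size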
# Cytochrome P450 2D6 (Homo sapiens), sequence (P10635 whole entry, looked up): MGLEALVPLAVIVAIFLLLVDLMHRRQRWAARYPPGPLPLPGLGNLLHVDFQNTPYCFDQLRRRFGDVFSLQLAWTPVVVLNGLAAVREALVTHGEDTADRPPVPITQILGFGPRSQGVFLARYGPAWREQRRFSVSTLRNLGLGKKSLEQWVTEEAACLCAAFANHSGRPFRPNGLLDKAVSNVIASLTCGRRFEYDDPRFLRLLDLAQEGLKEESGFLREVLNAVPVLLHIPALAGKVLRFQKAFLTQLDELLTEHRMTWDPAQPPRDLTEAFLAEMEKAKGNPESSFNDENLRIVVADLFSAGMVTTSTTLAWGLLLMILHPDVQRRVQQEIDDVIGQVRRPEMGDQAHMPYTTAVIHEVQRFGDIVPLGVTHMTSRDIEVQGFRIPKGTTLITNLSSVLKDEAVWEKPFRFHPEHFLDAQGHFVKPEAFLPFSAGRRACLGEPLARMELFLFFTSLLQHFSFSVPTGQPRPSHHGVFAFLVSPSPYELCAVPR
# Method in brief: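 Luminescent read-out of luciferin formed by 5 nM human CYP2D6 demethylating 30 uM Luciferin-ME EGE (Km level) over 60 min at room temperature after NADPH regeneration addition. Data normalized to full inhibition by 1.43 uM quinidine.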
# [19] = target: Cytochrome P450 2C19 (Homo sapiens) (UniProt P33261); test: qHTS Assay for Inhibitors and Substrates of Cytochrome P450 2C19 (AID 899); conditions: recombinant CYP2C19, luciferin-H EGE luminescence; series mostly up to 11.4 µM; also: nearly all actives have a fitted effect of over 60% in size
# Method in brief: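 Signal comes from luciferase acting on luciferin released by CYP2C19-mediated hydroxylation of Luciferin-H EGE, 10uM (KM). Assay mix: 5nM enzyme, 50mM KPO4; 60 min at 37C with NADPH regeneration. Data normalized against 57uM ketoconazole.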
# [20] = target: Cytochrome P450 3A4 (Homo sapiens) (UniProt P08684); test: qHTS Assay for Activators of Cytochrome P450 3A4 (AID 885); conditions: recombinant CYP3A4, Luciferin-PPXE luminescence, 60 min; series mostly up to 11.4 µM; also: nearly all actives have a fitted effect of over 65% in size
# Method in brief: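 Using 20nM recombinant human CYP3A4 in potassium phosphate (200mM), substrate Luciferin-PPXE at 25uM, luminescent luciferin detection followed a 60-min RT NADPH reaction; data scaled to 57 uM ketoconazole.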
SMILES,"activity change, negative = inhibition [1]",Potency [2],"activity change, negative = inhibition [3]","activity, negative = inhibition [4]",Potency [5],Potency [6],outcome [7],outcome [8],outcome [9],outcome [10],Potency [11],Potency [12],Potency [13],outcome [14],Potency [15],Potency [16],Potency [17],Potency [18],Potency [19],Potency [20]
C[C@@]12C=CC(=O)C=C1CC[C@@H]1C2=CC[C@]2(C)[C@@H]1CC[C@H]2C(=O)CN1CCN(c2cc(N3CCCC3)nc(N3CCCC3)n2)CC1,13.8% [at 38 µM],12.6 µM (active),-21.1% [at 38 µM],9.08% [at 38 µM],> 46 µM,inactive,inactive,inactive,inactive,inactive,inactive,,,,,,,,,
CO/N=C(\C(=O)N[C@@H]1C(=O)N2C(C(=O)[O-])=C(C[N+]3(C)CCCC3)CS[C@@H]12)c1csc(N)n1,2.79% [at 17.2 µM],inactive,-16.9% [at 17.2 µM],11.5% [at 17.2 µM],,inactive,,,,,,inactive,,,,,,,,
[N-]=[N+]=Nc1ccc(C(=O)CSC[C@@H](NC(=O)CC[C@@H](N)C(=O)O)C(=O)NCC(=O)O)cc1,-0.0447% [at 38 µM],inactive,-3.2% [at 38 µM],10.6% [at 38 µM],> 46 µM,inactive,inactive,inactive,inactive,inactive,inactive,,> 46 µM,inactive,inactive,inactive,inactive,,,
N[C@@H]1C=CC=C(C(=O)O)C1,-1.23% [at 38 µM],inactive,5.33% [at 38 µM],16.2% [at 38 µM],> 46 µM,inactive,inactive,inactive,inactive,inactive,inactive,,> 46 µM,inactive,inactive,inactive,,,,
C[C@@]12CCC(=O)C=C1CC[C@H]1[C@H]3CC[C@](O)(C(=O)CO)[C@]3(C)CC[C@@H]12,16% [at 38 µM],inactive,-2.8% [at 38 µM],-40.3% [at 38 µM],,inactive,,,,,,inactive,0.114 µM (active),,,,,inactive,,
CCn1cc(C(=O)O)c(=O)c2ccc(Cc3ccccc3)nc21,-7.45% [at 38 µM],inactive,2.79% [at 38 µM],8.13% [at 38 µM],> 46 µM,,,,,,,,> 46 µM,,,,,inactive,inactive,
C[C@@H]1C(=O)N(C)C(=O)c2nc[nH]c21,-6.31% [at 38 µM],inactive,-19.2% [at 38 µM],15% [at 38 µM],> 46 µM,inactive,inactive,inactive,inactive,inactive,inactive,,> 46 µM,inactive,inactive,,,,,
C[C@@H]1C[C@H]2[C@H]3C[C@@H](F)C4=CC(=O)C=C[C@]4(C)[C@@]3(Cl)[C@@H](O)C[C@@]2(C)[C@@H]1C(=O)COC(=O)C(C)(C)C,-11.4% [at 17.2 µM],inactive,-26.1% [at 17.2 µM],-9.29% [at 17.2 µM],,inactive,,,,,,inactive,,,,,,,,inactive
OC[C@@H]1O[C@H](O)[C@@H](Cl)[C@H](O)[C@@H]1O,-0.164% [at 38 µM],inactive,4.5% [at 38 µM],14% [at 38 µM],> 46 µM,inactive,inactive,inactive,inactive,inactive,inactive,,> 46 µM,inactive,,inactive,inactive,,,
C=C/C(C)=C/[C@]1(C)SC(=O)C(C)=C1O,-3.15% [at 38 µM],inactive,11.1% [at 38 µM],-7.1% [at 38 µM],,inactive,inactive,inactive,inactive,inactive,inactive,,> 46 µM,inactive,inactive,inactive,inactive,,,
OC[C@@H]1O[C@@H](n2cnc3c(N[C@@H]4C[C@@H]5CC[C@H]4C5)ncnc32)[C@@H](O)[C@H]1O,-1.94% [at 38 µM],inactive,8.03% [at 38 µM],24.8% [at 38 µM],> 46 µM,inactive,inactive,inactive,inactive,inactive,inactive,,> 46 µM,inactive,inactive,inactive,inactive,,,
